Bioassay records deposited in PubChem BioAssay by National Center for Advancing Translational Sciences (NCATS).
In the library only some 9.2% were active in any assay of this set; here they are far more common.
FLuc modulator: qHTS profiling assay for firefly luciferase inhibitor/activator using purifed enzyme and Km concentrations of substrates (counterscreen for miR-21 project) | Luciferin 4-monooxygenase (Photinus pyralis), P08659 | purified FLuc, Km substrates, luminescence inhibition | Potency, µM (titrated, usually from 57.5 µM), for the others: at the top dose activity change, negative = inhibition, usual class: inhibitors | 360,000 tested, 6.9% active | AID 588342, 2011;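 also: plate controls were vehicle for no effect and reference inhibitor for full effect; nearly all actives have a fitted effect of over 55% in size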
Target sequence (P08659 whole entry, looked up): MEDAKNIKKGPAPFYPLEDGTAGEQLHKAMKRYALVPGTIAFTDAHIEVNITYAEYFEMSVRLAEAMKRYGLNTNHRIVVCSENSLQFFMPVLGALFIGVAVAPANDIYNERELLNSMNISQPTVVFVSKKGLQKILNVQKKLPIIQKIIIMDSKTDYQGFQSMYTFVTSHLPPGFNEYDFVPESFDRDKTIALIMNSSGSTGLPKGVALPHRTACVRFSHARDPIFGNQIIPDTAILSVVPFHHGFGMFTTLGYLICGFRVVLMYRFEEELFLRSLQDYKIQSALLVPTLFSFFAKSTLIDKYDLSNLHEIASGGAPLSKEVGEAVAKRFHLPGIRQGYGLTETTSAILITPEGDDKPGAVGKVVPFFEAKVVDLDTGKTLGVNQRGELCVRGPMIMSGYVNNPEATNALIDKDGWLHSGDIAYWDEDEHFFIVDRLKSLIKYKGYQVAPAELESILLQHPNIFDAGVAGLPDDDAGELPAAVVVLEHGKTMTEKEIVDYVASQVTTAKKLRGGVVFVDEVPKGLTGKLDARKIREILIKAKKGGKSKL
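Purified P. pyralis luciferase, 10 nM final, with Km-level 10 uM D-luciferin and 10 uM ATP in 50 mM Tris acetate pH 7.5, 10 mM Mg acetate, 0.01% Tween-20, 0.05% BSA; 6-point qHTS titration about 60 µM downward; luminescence read.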
NPC1 promoter act: qHTS Assay for NPC1 Promoter Activators. Huh7 NPC1 promoter luciferase reporter, 24 h. Potency, µM (titrated, usually from 9.22 µM), inactives show at the highest dose activation, hits mostly activators. 320,000 tested, 2.4% active. AID 485313, 2010; also: % of control where 0% means no effect; nearly all actives have a fitted effect of over 60% in size
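Readout is luciferase luminescence, reflecting NPC1 promoter activation in stably transfected Huh7 cells after 24 h compound exposure at 37 °C in reduced-serum medium with 10% FBS.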
ELG1 genotoxic: qHTS screen for small molecules that induce genotoxicity in human embryonic kidney (HEK293T) cells expressing luciferase-tagged ELG1; HEK293T ELG1-luciferase reporter, luminescence, 16 h; Potency, µM (titrated, usually from 46 µM), without a hit: at the highest dose activity change, positive = activation, actives largely listed as activators; 330,000 tested, 1.3% active; AID 504466, 2011; also: % of control where 0% means no effect; nearly all actives have a fitted effect of over 60% in size
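Luminescence read-out: rising ELG1-luciferase signal, reflecting elevated ELG1 protein under genetic stress, flags genotoxic compounds. Cells were treated for 16 hr at 37 °C before ONE-Glo detection.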
ELG1 DNA repair: qHTS screen for small molecules that inhibit ELG1-dependent DNA repair in human embryonic kidney (HEK293T) cells expressing luciferase-tagged ELG1; HEK293T ELG1-luciferase reporter, luminescence, 16 h; DNA damage induced by 5-fluorouridine; Potency, µM (top dose mostly 46.1 µM), without a hit: at the highest dose activity change, negative = inhibition, actives largely listed as inhibitors; 330,000 tested, 2.3% active; AID 504467, 2011; also: % is scaled to controls: 0 for no effect and ±100 for the full control effect; nearly all actives have a fitted effect of over 55% in size
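HEK293T cells expressing luciferase-tagged ELG1 (2,000/well) received 5-Fluorouridine plus compound or DMSO for 16 hr at 37 °C. Luciferase was read by ONE-Glo luminescence after 30 min at room temperature.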
Rab9 prom act: qHTS Assay for Rab9 Promoter Activators | 320,000 tested, 2.8% active | Huh7 Rab9 promoter-luciferase reporter, luminescence, 24 h | Potency, µM (titrated, usually from 9.22 µM), for the others: top-dose activation, negative = inhibition, actives largely listed as activators; also: % of control where 0% means no effect; nearly all actives have a fitted effect of over 60% in size
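Huh7 cells stably carrying Rab9 promoter–luciferase reporter, plated 1500 cells/well, compound added after 2 h and incubated 24 h at 37 °C; luciferase luminescence then read after 10 min with detection reagent.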
SMN2 splice enh: qHTS Assay for Enhancers of SMN2 Splice Variant Expression | HEK293 SMN2-luciferase splicing reporter, luminescence, 30-36 h | Potency, µM (highest dose often 46.1 µM), inactives show at the top dose activity change, positive = activation, actives largely listed as activators | 210,000 tested, 2.8% active | AID 1458, 2008; also: % of control where 0% means no effect; nearly all actives have a fitted effect of over 55% in size
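qHTS luciferase splicing reporter: luminescence rises when SMN2 exon 7 is included in transfected HEK293 cells. Compound exposure lasted 30-36 h at 37C, with 4.5 mM final sodium butyrate as control, followed by a ONE-Glo read.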
* marks the source's active call; other numbers are inactive results; ? = inconclusive; nt = no result given; [ ] = another dose, or the depositor's remark. Calls follow the shape of the dose curve; as a rule, active = well fitted curve in the direction sought with a large enough effect; inconclusive = small, poorly fitted or top-dose-only effect, or another doubt; inactive = no such curve, though single readings can be large; an effect the other way counts as inactive or inconclusive. Potency is read from the fitted curve at half-maximal effect.

SMILES | FLuc modulator | NPC1 promoter act | ELG1 genotoxic | ELG1 DNA repair | Rab9 prom act | SMN2 splice enh
COC(=O)c1cnn(-c2ccccc2)c1/C=N/NC(=S)Nc1ccccc1 | -2% | 0% | -7% | 21µM* | -5% | nt
COC(=O)c1cc(NC(=O)Nc2cc(OC)ccc2OC)cc(C(=O)OC)c1 | -1% | 6% | -11% | -7% | -5% | -8%
Clc1ccc(-c2cn3ncsc3n2)cc1 | 12µM* | nt | nt | nt | nt | -1%
O=C(/C=C/c1cc[n+](CC(=O)c2ccc3cccc4c3c2CC4)cc1)c1ccc2cccc3c2c1CC3 | ? | 1% | -3% | -17% | -7% | nt
NS(=O)(=O)c1cccc(NC(=O)COc2ccc([N+](=O)[O-])cc2)c1 | ? | 4% | -1% | ? | 11% | -1%
c1ccc(Nc2nc(-c3ccncc3)nc3ccccc23)cc1 | -1% | -1% | 6% | 2.1µM* | -4% | -31%
Cc1oc(-c2ccc(C(=O)NC(C)c3ccccc3)cc2)nc1CS(=O)(=O)c1ccccc1 (configuration not stated) | 6% | nt | nt | nt | nt | nt
Cc1cc(/C=N/NC(=O)c2ccc(CN3CCOCC3)cc2)c(C)n1-c1ccccc1 | 6.7µM* | 1% | ? | -8% | -1% | -51%
O=C(NCCc1cccs1)c1ccc(Cn2c(SCc3ccc(F)cc3)nc3cccnc32)cc1 | 2.1µM* | nt | nt | nt | nt | 19%
O=C(Nc1cc2c(cc1C(=O)O)OCCCO2)c1ccc(F)cc1F | 21µM* | -42% | ? | ? | 24% | nt
COc1ccc(CCNC(=O)c2cc(COc3c(C)cccc3C)on2)c(OC)c1 | ? | 19% | ? | ? | 30% | nt
COc1ccc2c(c1)O[C@H](c1ccc3c(c1)OCO3)[C@@H](OC(=O)NS(=O)(=O)c1ccc(C)cc1)C2=O | nt | nt | nt | nt | nt | 12%
Cc1cc2nc(CS)[nH]c2cc1C | 4.8µM* | 8% | 4% | 21% | 12% | nt
CNC(=O)COc1ncnc2scc(-c3ccc(F)cc3)c12 | 2% | -2% | 0% | 6% | 15% | 21%
CCOc1ccc(CCNC(=O)c2ccc(CS(=O)(=O)Cc3ccccc3Cl)o2)cc1OCC | -10% | nt | nt | nt | nt | nt
Cc1ccc(C)c(N2CCN(c3cnn(-c4nc5ccccc5s4)c(=O)c3Cl)CC2)c1 | 6.7µM* | 2.2µM* | 18µM* | ? | 1.6µM* | ?
O=C(Nc1cccnc1)c1cc(-c2ccc(Br)cc2)nc2ccccc12 | 17µM* | 0% | 0% | ? | 0% | nt
Cc1csc(CN(C)C(=O)c2cn(Cc3cccc4ccccc34)nn2)n1 | ? | 2% | 0% | 7% | 23% | nt
Cc1ccc(C(=O)NCCn2ccc3ccccc32)cc1[N+](=O)[O-] | -18% | 21% | -3% | 0% | 21% | ?
CCOc1ccc(OCc2ccc(C(=O)N(CC)CC)cc2)cc1 | 15µM* | ? | 6% | ? | ? | 24%
O=C(CN1C(=O)S/C(=C\c2cccs2)C1=O)Nc1ccc(O)c(C(=O)O)c1 | ? | -6% | 2% | 9% | -13% | nt
O=C(Nc1cnn(Cc2ccc(F)cc2)c1)c1noc2c1CCCC2 | 15µM* | ? | ? | 0.41µM* | 4µM* | -10%
CCOC(=O)c1c(NC(=O)C(C)Oc2ccccc2F)sc(C(C)=O)c1C (configuration not stated) | -1% | nt | nt | nt | nt | 2%
CCCCCN(C(=O)CCC(=O)OCc1ccccc1C(F)(F)F)c1c(N)n(CCCC)c(=O)[nH]c1=O | 3% | -1% | -1% | -26% | 0% | nt
COc1ccc(NC(=O)c2cc(-c3cc(C)ccc3O)n[nH]2)cc1Cl | -4% | 9% | -1% | 4% | 0% | -7%
SMILES | FLuc modulator | NPC1 promoter act | ELG1 genotoxic | ELG1 DNA repair | Rab9 prom act | SMN2 splice enh
COc1ccc(Cl)cc1NC(=O)CN(C)C(=O)C12CC3CC(CC(Cl)(C3)C1)C2 | 2% | -2% | -6% | 18µM* | -10% | nt
O=C(NCc1cccs1)Nc1cccs1 | ? | 11% | 0% | 17% | 12% | 2%
CCOc1cc(C(=O)Nc2cc(C)ccn2)cc(OCC)c1OCC | 4% | 0% | -16% | ? | 1% | -6%
CC(C)c1ccc(-c2cc(C(=O)NN3CCN(C)CC3)c3ccccc3n2)cc1 | 0.6µM* | ? | ? | ? | ? | ?
O=S(=O)(Nc1ccc(-c2cn3cccnc3n2)cc1)c1ccccc1 | ? | 0% | 1% | 7% | -8% | 3%
Nc1c(S(=O)(=O)c2cccs2)c2nc3ccccc3nc2n1/N=C/c1cccc(O)c1 | 2% | -2% | -40% | 18µM* | -3% | -5%
COc1ccc(NC(=O)c2ccc3c(c2)nnn3C2CCCC2)cc1Cl | -2% | nt | nt | nt | nt | nt
Cn1cccc1-c1nc2ccc(NC(=O)c3cccs3)cc2[nH]1 | ? | 0% | ? | ? | 3% | 41%
CCn1c(=O)cc(SCC(=O)N2CCOCC2)c2ccccc21 | 1% | -1% | ? | ? | -9% | 14µM*
Cc1c(C(=O)Nc2ccc3c(c2)CCC3)cccc1[N+](=O)[O-] | 13µM* | ? | ? | ? | ? | nt
Cn1cc(C(=O)c2ccc(Cl)cc2Cl)cc1C(=O)N/N=C(\N)COc1ccc(Cl)cc1Cl | 3% | -6% | -26% | 23µM* | -6% | -9%
CCCCn1c(=O)[nH]c(=O)c2c1nc(-c1ccccn1)n2CC | 0% | 1% | 1% | -2% | 1% | nt
COc1cccc(-c2cn3nc(C)c(C)nc3n2)c1 | 11µM* | 2µM* | ? | ? | 2.8µM* | 13µM*
O=C(CSc1nc(-c2ccccc2)cn1-c1ccccc1)Nc1ccccc1 | -11% | nt | nt | nt | nt | nt
N/C(=N\OC(=O)N1CCOCC1)c1ccc(Br)cc1 | ? | ? | -2% | ? | ? | -66%
Cc1ccc(C(=O)Nc2ccc(N3CCN(C)CC3)cc2)c(Cl)c1 | 24µM* | 3.5µM* | ? | ? | 3.5µM* | nt
COc1ccccc1Nc1ccc2nonc2c1[N+](=O)[O-] | -3% | -12% | 9% | 3% | -3% | nt
Cc1cccc(NC(=O)c2cnc3sccn3c2=O)c1 | 3.4µM* | 0.89µM* | ? | ? | 0.45µM* | nt
CCN(CC)c1nc2c(S(=O)(=O)c3ccc(C)cc3)nnn2c2ccsc12 | -9% | nt | nt | nt | nt | nt
CCOc1ccc(NC(=O)CN(C)C(=O)C2CC(=O)N(Cc3ccco3)C2)cc1OCC (configuration not stated) | -1% | -2% | 3% | 13% | 3% | nt
O=C(Nc1ccc2c(c1)OCO2)c1c(Cl)nc2sccn12 | ? | ? | ? | ? | 3.2µM* | ?
CC(=O)Nc1nnc(SCC(=O)NC2CC2)s1 | 0% | 3% | 0% | 10% | 1% | nt
Cc1cc(C)n(-c2c(C)[nH]c3ccccc23)n1 | -8% | -7% | -5% | ? | -1% | -14%
